“And” between values parts separate entries of the source, which are not always exact repeats. Equal values may be shown once. For some assays here: Potency and affinity values are given separately. The source made the active and inactive calls. Unless noted, cut-off not given; nearly all actives show IC50 up to about 0.91 µM.
Target: Protein kinase 7 (PK7), Plasmodium falciparum 3D7 (PF3D7_0213400) (UniProt Q7YTF7)
Assay: inhibition of Plasmodium PK7 catalytic activity – biochemical, TCAMS antimalarial set, Kinase-Glo luminescence (AID 1159587; call rule not given here)
Settings: recombinant PfPK7, Kinase-Glo ATP depletion luminescence

Protein kinase 7 (PK7), Plasmodium falciparum 3D7 (PF3D7_0213400), sequence (Q7YTF7 1-343): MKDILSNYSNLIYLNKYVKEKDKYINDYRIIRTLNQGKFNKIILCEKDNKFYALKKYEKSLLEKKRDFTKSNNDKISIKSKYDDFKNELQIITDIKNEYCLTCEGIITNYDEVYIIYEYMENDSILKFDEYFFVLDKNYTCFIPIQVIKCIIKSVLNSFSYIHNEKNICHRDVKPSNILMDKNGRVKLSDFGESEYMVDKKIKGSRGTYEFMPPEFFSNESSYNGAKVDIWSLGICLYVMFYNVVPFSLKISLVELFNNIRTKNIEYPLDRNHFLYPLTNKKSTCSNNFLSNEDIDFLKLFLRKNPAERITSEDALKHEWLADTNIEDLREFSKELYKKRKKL

Row | SMILES | outcome
1 | Cc1c2ccncc2c(C)c2c1[nH]c1ccccc12 | inactive
2 | C=CC12CCN(CC1)C(C(O)c1ccnc3ccc(OC)cc13)C2 (stereo unspecified) | inactive
3 | O=C(C=Cc1ccc(-c2ccccc2)cc1)NC1CCC(CN2CCC(c3c[nH]c4ccccc34)CC2)CC1 (stereo unspecified) | inactive
4 | COC(=O)/C=C/C(=O)N[C@@H]1CC[C@@]2(O)[C@H]3Cc4ccc(O)c5c4[C@@]2(CCN3CC2CC2)[C@H]1O5 | inactive
5 | COC(=O)c1ccc(CC(C)NCC(O)c2cccc(C(F)(F)F)c2)cc1F (stereo unspecified) | inactive
6 | Cc1[nH]c2cc(Cl)ccc2c1C1=CCN(CCCCC2(C)C(=O)Nc3c(F)cccc32)CC1 (stereo unspecified) | inactive
7 | Cc1c(C)c2c(c(C)c1O)CC[C@](C)(C(=O)N1CCC(CN3CCC(c4c[nH]c5ccccc45)CC3)CC1)O2 | inactive
8 | CC[C@H]1CN2CC[C@@H]1C[C@H]2[C@H](O)c1cc[n+]([O-])c2ccc(OC)cc12 | inactive

Target: Calcium-dependent protein kinase 4 (Plasmodium falciparum (isolate 3D7)) (UniProt Q8IBS5)
Assay: PfCDPK4 kinase inhibitors, biochemical, TCAMS library (AID 1159588)
Settings: recombinant PfCDPK4, Kinase-Glo ATP depletion luminescence

Calcium-dependent protein kinase 4 (Plasmodium falciparum (isolate 3D7)), sequence (Q8IBS5 whole entry, looked up): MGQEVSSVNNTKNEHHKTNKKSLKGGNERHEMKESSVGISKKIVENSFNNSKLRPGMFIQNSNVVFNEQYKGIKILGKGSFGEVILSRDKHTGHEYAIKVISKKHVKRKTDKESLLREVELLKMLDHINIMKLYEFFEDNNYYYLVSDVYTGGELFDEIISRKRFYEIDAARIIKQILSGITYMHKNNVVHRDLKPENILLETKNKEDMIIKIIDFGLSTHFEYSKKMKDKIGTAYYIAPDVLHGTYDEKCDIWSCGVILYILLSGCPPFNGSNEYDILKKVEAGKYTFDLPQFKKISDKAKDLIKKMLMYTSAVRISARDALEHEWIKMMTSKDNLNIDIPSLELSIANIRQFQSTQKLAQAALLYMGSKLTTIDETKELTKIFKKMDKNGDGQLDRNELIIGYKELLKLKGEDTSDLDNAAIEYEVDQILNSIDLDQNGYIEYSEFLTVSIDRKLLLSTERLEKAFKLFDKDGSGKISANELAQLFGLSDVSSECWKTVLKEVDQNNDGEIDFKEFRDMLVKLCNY

Row | SMILES | outcome
9 | Cc1c2ccncc2c(C)c2c1[nH]c1ccccc12 | inactive
10 | C=CC12CCN(CC1)C(C(O)c1ccnc3ccc(OC)cc13)C2 (stereo unspecified) | inactive
11 | O=C(C=Cc1ccc(-c2ccccc2)cc1)NC1CCC(CN2CCC(c3c[nH]c4ccccc34)CC2)CC1 (stereo unspecified) | inactive
12 | COC(=O)/C=C/C(=O)N[C@@H]1CC[C@@]2(O)[C@H]3Cc4ccc(O)c5c4[C@@]2(CCN3CC2CC2)[C@H]1O5 | inactive
13 | COC(=O)c1ccc(CC(C)NCC(O)c2cccc(C(F)(F)F)c2)cc1F (stereo unspecified) | inactive
14 | Cc1[nH]c2cc(Cl)ccc2c1C1=CCN(CCCCC2(C)C(=O)Nc3c(F)cccc32)CC1 (stereo unspecified) | inactive
15 | Cc1c(C)c2c(c(C)c1O)CC[C@](C)(C(=O)N1CCC(CN3CCC(c4c[nH]c5ccccc45)CC3)CC1)O2 | inactive
16 | CC[C@H]1CN2CC[C@@H]1C[C@H]2[C@H](O)c1cc[n+]([O-])c2ccc(OC)cc12 | inactive

Test system: not listed separately
Assay: sensitizers of A549 cells to miR-34 induction, primary screen, imaging, A549 dox-inducible miR-34, nuclei and caspase counts (AID 1347080;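 active means compounds whose cell count with miR-34 switched on is under 0.7 times the count with it off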)
Settings: A549 miR-34 inducible, Hoechst nuclei count, 48 h; stronger effect = lower value

Row | SMILES | fold change
17 | Cc1c2ccncc2c(C)c2c1[nH]c1ccccc12 | 1.32 (inactive) and 0.785 (inactive)
18 | COC(=O)/C=C/C(=O)N[C@@H]1CC[C@@]2(O)[C@H]3Cc4ccc(O)c5c4[C@@]2(CCN3CC2CC2)[C@H]1O5 | 0.925 (inactive)
19 | COc1ccc(CC2c3cc(OC)c(OC)cc3CCN2C)cc1OC (stereo unspecified) | 0.878 (inactive)
20 | C[C@@H]1CC[C@@]2(NC1)O[C@H]1C[C@H]3[C@@H]4CC=C5C[C@@H](O)CC[C@]5(C)[C@H]4CC[C@]3(C)[C@H]1[C@@H]2C | 0.905 (inactive)

Same assay, conditions: A549 miR-34 inducible, Hoechst nuclei count, 48 h; measured here: relative caspase fold change +Dox/-Dox

Row | SMILES | fold change
21 | Cc1c2ccncc2c(C)c2c1[nH]c1ccccc12 | 1.54 and 1.45
22 | COC(=O)/C=C/C(=O)N[C@@H]1CC[C@@]2(O)[C@H]3Cc4ccc(O)c5c4[C@@]2(CCN3CC2CC2)[C@H]1O5 | 0.877
23 | COc1ccc(CC2c3cc(OC)c(OC)cc3CCN2C)cc1OC (stereo unspecified) | 1.5
24 | C[C@@H]1CC[C@@]2(NC1)O[C@H]1C[C@H]3[C@@H]4CC=C5C[C@@H](O)CC[C@]5(C)[C@H]4CC[C@]3(C)[C@H]1[C@@H]2C | 1.06
25 | COc1cc2c(cc1O)C[C@H]1c3c(cc(O)c(OC)c3-2)CCN1C | 1.54
26 | C[C@H]1CC[C@]2(NC1)O[C@H]1C[C@H]3[C@@H]4CC[C@H]5C[C@@H](O)CC[C@]5(C)[C@H]4CC[C@]3(C)[C@H]1[C@@H]2C | 1.03

Same assay, conditions: A549 miR-34 inducible, Hoechst nuclei count, 48 h; measured here: total cells with miR-34 induction; stronger effect = lower value

Row | SMILES | cell count
27 | Cc1c2ccncc2c(C)c2c1[nH]c1ccccc12 | 324 and 1410
28 | COC(=O)/C=C/C(=O)N[C@@H]1CC[C@@]2(O)[C@H]3Cc4ccc(O)c5c4[C@@]2(CCN3CC2CC2)[C@H]1O5 | 7410
29 | COc1ccc(CC2c3cc(OC)c(OC)cc3CCN2C)cc1OC (stereo unspecified) | 9520
30 | C[C@@H]1CC[C@@]2(NC1)O[C@H]1C[C@H]3[C@@H]4CC=C5C[C@@H](O)CC[C@]5(C)[C@H]4CC[C@]3(C)[C@H]1[C@@H]2C | 9310
31 | COc1cc2c(cc1O)C[C@H]1c3c(cc(O)c(OC)c3-2)CCN1C | 8000
32 | C[C@H]1CC[C@]2(NC1)O[C@H]1C[C@H]3[C@@H]4CC[C@H]5C[C@@H](O)CC[C@]5(C)[C@H]4CC[C@]3(C)[C@H]1[C@@H]2C | 9790

Same assay, conditions: A549 miR-34 inducible, Hoechst nuclei count, 48 h; measured here: total cells without miR-34 induction

Row | SMILES | cell count
33 | Cc1c2ccncc2c(C)c2c1[nH]c1ccccc12 | 246 and 1800
34 | COC(=O)/C=C/C(=O)N[C@@H]1CC[C@@]2(O)[C@H]3Cc4ccc(O)c5c4[C@@]2(CCN3CC2CC2)[C@H]1O5 | 8010
35 | COc1ccc(CC2c3cc(OC)c(OC)cc3CCN2C)cc1OC (stereo unspecified) | 10800
36 | C[C@@H]1CC[C@@]2(NC1)O[C@H]1C[C@H]3[C@@H]4CC=C5C[C@@H](O)CC[C@]5(C)[C@H]4CC[C@]3(C)[C@H]1[C@@H]2C | 10300
37 | COc1cc2c(cc1O)C[C@H]1c3c(cc(O)c(OC)c3-2)CCN1C | 9040
38 | C[C@H]1CC[C@]2(NC1)O[C@H]1C[C@H]3[C@@H]4CC[C@H]5C[C@@H](O)CC[C@]5(C)[C@H]4CC[C@]3(C)[C@H]1[C@@H]2C | 11200

Target: NAD(+) hydrolase SARM1 (Homo sapiens) (UniProt Q6SZW1)
Assay: SARM1 TIR NADase inhibitors, cell lysate, NAD-Glo luminescence (AID 1508614;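 active means compound whose remaining NAD level is above about 45 nM, limit read from the data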;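 further: higher remaining NAD means stronger inhibition of SARM1 NADase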)
Settings: SAM-TIR HEK293T lysate NADase, at 1 µM, stronger effect = higher value

NAD(+) hydrolase SARM1 (Homo sapiens), sequence (Q6SZW1 whole entry, looked up): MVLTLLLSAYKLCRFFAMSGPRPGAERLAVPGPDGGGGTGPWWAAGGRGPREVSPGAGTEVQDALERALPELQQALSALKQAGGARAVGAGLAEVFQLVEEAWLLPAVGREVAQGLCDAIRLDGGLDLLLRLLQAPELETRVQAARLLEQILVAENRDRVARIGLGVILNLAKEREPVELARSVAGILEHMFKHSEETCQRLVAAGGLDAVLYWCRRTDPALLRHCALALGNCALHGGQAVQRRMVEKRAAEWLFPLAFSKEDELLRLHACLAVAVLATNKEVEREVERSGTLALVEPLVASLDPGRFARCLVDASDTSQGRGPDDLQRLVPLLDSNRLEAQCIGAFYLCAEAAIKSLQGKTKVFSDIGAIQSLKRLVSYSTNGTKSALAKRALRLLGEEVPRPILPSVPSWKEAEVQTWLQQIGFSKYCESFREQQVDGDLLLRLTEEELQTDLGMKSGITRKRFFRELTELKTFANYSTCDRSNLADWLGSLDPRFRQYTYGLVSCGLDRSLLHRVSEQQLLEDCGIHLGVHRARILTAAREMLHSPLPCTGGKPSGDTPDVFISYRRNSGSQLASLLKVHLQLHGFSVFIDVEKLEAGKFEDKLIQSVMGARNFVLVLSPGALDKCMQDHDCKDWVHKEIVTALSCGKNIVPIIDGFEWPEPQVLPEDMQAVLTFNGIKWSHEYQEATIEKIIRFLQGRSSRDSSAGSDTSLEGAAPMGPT

Row | SMILES | remaining NAD
39 | CC(=O)OCC1=C(C(=O)O)N2C(=O)[C@@H](NC(=O)CCC[C@@H](N)C(=O)O)[C@H]2SC1 | 10 nM (inactive)
40 | C[C@@H](CO)NC(=O)[C@@H]1C=C2c3cccc4[nH]cc(c34)C[C@H]2N(C)C1 | 10 nM (inactive)
41 | C[C@@H]1[C@H](O)[C@@H](C)/C=C/C=C/CC/C=C/C=C/C=C/C=C/C(O[C@H]2O[C@H](C)[C@@H](O)[C@H](N)[C@@H]2O)CC2O[C@](O)(CC(O)C(O)CCC(O)CC(O)CC(O)CC(=O)O[C@H]1C)CC(O)C2C(=O)O (stereo partly specified) | 10 nM (inactive)

Source: PubChem BioAssay
